Experiment [1] is described as follows: ATG_TAL_CIS: Attagene CIS-FACTORIAL HepG2 Assay for human TAL Basal Promoter (AID 2282966).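 Further: background control endpoint measuring basal TAL promoter reporter mRNA not a specific factor.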 To be noted: HepG2 Attagene cis-factorial TAL promoter reporter; actives raise or lower the signal. The method in brief:
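Steps: transfect HepG2 with multiple reporter transcription units; dose 24 h; isolate RNA, reverse-transcribe, PCR-amplify, label with 6-FAM, digest with HpaI; resolve by capillary electrophoresis. Bidirectional fitting against DMSO baseline.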

The nature of experiment [2]: ATG_TGFb_CIS: Attagene CIS-FACTORIAL HepG2 Assay for human Transforming Growth Factor (TGF) (AID 2282967). To be noted: HepG2 Attagene CIS TGFb reporter, mRNA transcription; actives raise or lower the signal. The method in brief: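 After a 24-hour incubation with compound, transfected HepG2 cells were lysed for RNA; reporter cDNA was amplified, fluorescently end-labeled and separated by CE. DMSO served as baseline for bidirectional fits.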

Experiment [3] can be described thus: ATG_VDRE_CIS: Attagene CIS-FACTORIAL HepG2 Assay for human Vitamin D Receptor Element (VDRE) (AID 2282968). As to conditions: HepG2 VDRE cis-reporter transcription, actives raise or lower the signal. In outline:
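Reporter mRNA induction, quantified by capillary electrophoresis of fluorescently labelled RT-PCR products, was read 24 h after dosing HepG2 cells carrying transiently transfected cis-regulated reporter units; gain or loss relative to DMSO.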

In experiment [4] the target is Steroid hormone receptor ERR1 (Homo sapiens) (UniProt P11474). In words: ATG_ERRa_TRANS: Attagene TRANS-FACTORIAL HepG2 Assay for human Estrogen-Related Receptor alpha (ERRa) (AID 2282971; active means hit-call score of the fitted dose curve at least 0.9, where 1 is the maximum). To be noted: HepG2 Attagene TRANS reporter, ERRa transactivation. In outline:
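Signal gain relative to DMSO for an ERRa-Gal4 chimeric receptor, read as reporter mRNA by RT-PCR/capillary electrophoresis. Human HepG2 liver cells, transient multiplex reporter transfection, 24 h chemical exposure.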

Experiment [5] deals with X-box-binding protein 1 (Homo sapiens) (UniProt P17861). The experiment can be described thus: ATG_Xbp1_CIS: Attagene CIS-FACTORIAL HepG2 Assay for human X-box Binding Protein 1 (XBP1) (AID 2282972). To be noted: HepG2 XBP1 cis-element reporter, Attagene multiplex; actives raise or lower the signal. In outline:
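Fluorescence-labelled cDNA fragments from reporter transcripts, separated by capillary electrophoresis, give the signal. Source: HepG2 cells transfected with promoter-driven reporter units, harvested 24 h post-dose. DMSO served as reference for bidirectional curve fitting.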

In experiment [6] the target is Estrogen-related receptor gamma (Homo sapiens) (UniProt P62508). In words: ATG_ERRg_TRANS: Attagene TRANS-FACTORIAL HepG2 Assay for human Estrogen-Related Receptor gamma (ERRg) (AID 2282977; active means hit-call score of the fitted dose curve at least 0.9, where 1 is the maximum;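 further: hits increase reporter signal over DMSO so potencies reflect activators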). To be noted: HepG2 Attagene TRANS reporter, ERRg transactivation. In outline: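 HepG2 cells transiently transfected with multiplexed GAL4-UAS reporter units driven by chimeric NR-Gal4 proteins; 24 h exposure. Reporter mRNA quantified by RT-PCR, fluorescent labelling, HpaI digestion and capillary electrophoresis; gain of signal vs DMSO.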

In experiment [7] the target is Glucocorticoid receptor (Homo sapiens) (UniProt P04150). In words: ATG_GR_TRANS: Attagene TRANS-FACTORIAL HepG2 Assay for human Glucocorticoid Receptor (GR) (AID 2282978; active means hit-call score of the fitted dose curve at least 0.9, where 1 is the maximum;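 further: activators score as hits since higher reporter transcript over DMSO is fitted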). As to conditions: HepG2 Attagene TRANS GR reporter, mRNA transcription. The method in brief: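 HepG2 cells transiently transfected with GAL4-UAS reporter units and exogenous GR-Gal4 chimera, dosed 24 h. Reporter mRNA by RT-PCR, FAM labeling, HpaI digest and capillary electrophoresis; gain-of-signal fit versus DMSO.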
Chain of Glucocorticoid receptor (Homo sapiens) (P04150 whole entry, looked up, the tested form may be a part): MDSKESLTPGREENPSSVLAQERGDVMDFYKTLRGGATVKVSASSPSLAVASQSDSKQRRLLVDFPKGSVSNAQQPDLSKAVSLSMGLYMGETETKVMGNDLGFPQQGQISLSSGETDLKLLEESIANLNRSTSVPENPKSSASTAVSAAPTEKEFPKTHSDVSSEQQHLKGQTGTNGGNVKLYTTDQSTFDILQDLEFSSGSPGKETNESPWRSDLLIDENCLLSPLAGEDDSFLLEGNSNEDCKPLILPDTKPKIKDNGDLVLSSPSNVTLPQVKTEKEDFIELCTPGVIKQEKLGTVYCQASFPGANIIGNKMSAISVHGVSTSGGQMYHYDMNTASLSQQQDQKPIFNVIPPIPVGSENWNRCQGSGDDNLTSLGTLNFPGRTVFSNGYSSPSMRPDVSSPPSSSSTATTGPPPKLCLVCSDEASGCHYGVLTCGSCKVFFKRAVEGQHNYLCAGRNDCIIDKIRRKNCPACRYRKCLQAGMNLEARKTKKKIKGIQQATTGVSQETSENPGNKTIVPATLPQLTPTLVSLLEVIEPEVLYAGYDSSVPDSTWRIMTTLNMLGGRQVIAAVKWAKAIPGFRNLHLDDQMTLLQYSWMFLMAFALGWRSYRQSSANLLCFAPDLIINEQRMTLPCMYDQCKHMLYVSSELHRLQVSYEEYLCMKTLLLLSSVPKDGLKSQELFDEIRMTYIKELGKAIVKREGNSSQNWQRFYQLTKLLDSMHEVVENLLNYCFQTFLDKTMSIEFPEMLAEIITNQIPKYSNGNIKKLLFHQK

For experiment [8], the target named is Bile acid receptor (Homo sapiens) (UniProt Q96RI1). The experiment can be described thus: ATG_FXR_TRANS: Attagene TRANS-FACTORIAL HepG2 Assay for Farnesoid X Receptor (FXR) (AID 2282979; active means hit-call score of the fitted dose curve at least 0.9, where 1 is the maximum;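 further: hits raise reporter mRNA above DMSO so AC50 marks FXR activation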). To be noted: HepG2 Attagene TRANS FXR-GAL4 reporter transcription. In outline: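 After 24 h chemical treatment of transfected HepG2 cells, GAL4-UAS reporter transcripts driven by an exogenous FXR-GAL4 fusion were measured by RT-PCR and capillary electrophoresis. Increases over DMSO were fitted.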
Chain of Bile acid receptor (Homo sapiens) (Q96RI1 whole entry, looked up, the tested form may be a part): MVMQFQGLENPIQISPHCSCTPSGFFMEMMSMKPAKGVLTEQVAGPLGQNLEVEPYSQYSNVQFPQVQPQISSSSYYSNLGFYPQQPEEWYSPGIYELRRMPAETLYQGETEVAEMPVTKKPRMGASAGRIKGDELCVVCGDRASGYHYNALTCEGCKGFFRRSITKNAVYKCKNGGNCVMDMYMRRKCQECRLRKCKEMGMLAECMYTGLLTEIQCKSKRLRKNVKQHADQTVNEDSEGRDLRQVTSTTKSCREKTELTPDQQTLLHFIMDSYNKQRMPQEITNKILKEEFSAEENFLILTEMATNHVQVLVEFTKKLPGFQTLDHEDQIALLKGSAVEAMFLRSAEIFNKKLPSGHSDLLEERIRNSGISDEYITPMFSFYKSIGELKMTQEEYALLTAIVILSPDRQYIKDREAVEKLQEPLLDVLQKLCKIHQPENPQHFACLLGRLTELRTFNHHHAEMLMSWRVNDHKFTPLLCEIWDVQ

Experiment [9] has as its target Oxysterols receptor LXR-alpha (Homo sapiens) (UniProt Q13133). In words: ATG_LXRa_TRANS: Attagene TRANS-FACTORIAL HepG2 Assay for human Liver X Receptor alpha (LXRa) (AID 2282980; active means hit-call score of the fitted dose curve at least 0.9, where 1 is the maximum). As to conditions: HepG2 Attagene TRANS reporter, LXRa transactivation. The method in brief:
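In this multiplexed TRANS system, compounds act on HepG2 cells carrying GAL4-UAS reporter units and a receptor-GAL4 fusion for 24 h. Induced reporter RNA is amplified, fluorescently labelled and sized by capillary electrophoresis, with DMSO as baseline.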

Experiment [10] has as its target Oxysterols receptor LXR-beta (Homo sapiens) (UniProt P55055). The experiment can be described thus: ATG_LXRb_TRANS: Attagene TRANS-FACTORIAL HepG2 Assay for human Liver X Receptor beta (LXRb) (AID 2282981; active means hit-call score of the fitted dose curve at least 0.9, where 1 is the maximum). To be noted: HepG2 Attagene TRANS GAL4-LXRb reporter, mRNA. In outline:
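Transient transfection HepG2 (multiplexed RTUs, GAL4-UAS); NR-Gal4 chimera; 24 h exposure; RNA → RT-PCR → 6-FAM primer extension → HpaI → CE; increase vs DMSO.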

A short description of experiment [11]: ATG_M_06_TRANS: Attagene TRANS-FACTORIAL HepG2 Assay for M06 Transcription Factor (Internal Marker) (AID 2282983; active means hit-call score of the fitted dose curve at least 0.9, where 1 is the maximum;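 further: reporter transcript level by RT-PCR then capillary electrophoresis fluorescence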). To be noted: HepG2 Attagene TRANS M06 internal marker reporter. In outline: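 Internal-marker background readout from a multiplexed TRANS reporter system in HepG2; 24 h dosing; mRNA induction quantified by RT-PCR plus capillary electrophoresis fluorescence; DMSO as negative control and baseline.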

Experiment [12] is described as follows: ATG_M_32_TRANS: Attagene TRANS-FACTORIAL HepG2 Assay for M32 Transcription Factor (Internal Marker) (AID 2282984; active means hit-call score of the fitted dose curve at least 0.9, where 1 is the maximum;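 further: transcript level of a background control reporter unit measured by RT-PCR and capillary electrophoresis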). As to conditions: HepG2 Attagene TRANS M32 internal marker reporter. The method in brief:
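Measures reporter mRNA induction in human HepG2 liver cells after 24 h chemical treatment. Transcripts from transiently transfected GAL4-UAS reporter units are amplified, fluorescently labelled and sized by capillary electrophoresis; gain of signal relative to DMSO.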

Experiment [13] deals with Nuclear respiratory factor 1 (Homo sapiens) (UniProt Q16656). In words: ATG_NRF1_CIS: Attagene CIS-FACTORIAL HepG2 Assay for human Nuclear Respiratory Factor 1 (NRF1) Orphan Gene (AID 2282987). As to conditions: HepG2 NRF1 cis-element reporter, Attagene multiplex; actives raise or lower the signal. In outline: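 HepG2 cells transiently transfected with multiple cis-regulated reporter units, exposed 24 h. Reporter mRNAs measured by RT-PCR, fluorescent labelling, HpaI digestion and capillary electrophoresis; bidirectional fitting against DMSO.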
Chain of Nuclear respiratory factor 1 (Homo sapiens) (Q16656 whole entry, looked up): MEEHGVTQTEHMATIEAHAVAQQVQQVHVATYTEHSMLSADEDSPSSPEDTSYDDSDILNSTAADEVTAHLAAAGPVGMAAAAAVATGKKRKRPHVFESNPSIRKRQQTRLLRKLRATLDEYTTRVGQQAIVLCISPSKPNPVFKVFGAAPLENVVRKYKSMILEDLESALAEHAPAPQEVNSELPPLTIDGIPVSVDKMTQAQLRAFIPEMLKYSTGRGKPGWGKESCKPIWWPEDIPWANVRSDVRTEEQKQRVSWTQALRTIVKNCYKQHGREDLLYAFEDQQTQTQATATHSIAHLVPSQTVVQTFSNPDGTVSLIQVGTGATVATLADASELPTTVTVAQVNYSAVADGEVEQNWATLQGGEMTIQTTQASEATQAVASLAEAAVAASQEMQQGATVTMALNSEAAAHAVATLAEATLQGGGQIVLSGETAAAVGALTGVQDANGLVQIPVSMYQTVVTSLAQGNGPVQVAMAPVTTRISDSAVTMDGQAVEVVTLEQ

Experiment [14] in a line: ATG_GAL4_TRANS: Attagene TRANS-FACTORIAL HepG2 Assay for GAL4 (Internal Marker) (AID 2282976; active means hit-call score of the fitted dose curve at least 0.9, where 1 is the maximum). To be noted: HepG2 Attagene TRANS GAL4 internal marker reporter. In outline:
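Liver HepG2 line bearing multiplexed GAL4-UAS reporter constructs; 24 h chemical treatment. Transcripts were quantified as fluorescent fragments on capillary electrophoresis after RT-PCR and HpaI cut, with activity fitted upward from DMSO.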

The target in experiment [15] is Nuclear receptor subfamily 4 group A member 2 (Homo sapiens) (UniProt P43354). In words: ATG_NURR1_TRANS: Attagene TRANS-FACTORIAL HepG2 Assay for human Nuclear Receptor Related Protein 1 (NURR1) (AID 2282985; active means hit-call score of the fitted dose curve at least 0.9, where 1 is the maximum). To be noted: HepG2 Attagene TRANS reporter, mRNA readout. The method in brief:
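Transient transfection of HepG2, human liver cells, with multiple GAL4-UAS reporter transcription units. Cells dosed 24 h, RNA isolated, reverse-transcribed, PCR-amplified, FAM-labelled, HpaI-digested, sized by capillary electrophoresis. DMSO served as negative control.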

Experiment [16] has as its target Transcriptional activator Myb (Homo sapiens) (UniProt P10242). The experiment can be described thus: ATG_Myb_CIS: Attagene CIS-FACTORIAL HepG2 Assay for human Myeloblastosis (Myb) Proto-Oncogene Transcription Factor (AID 2282986). As to conditions: HepG2 Attagene CIS-FACTORIAL Myb reporter transcription; actives raise or lower the signal. In outline:
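Transiently transfected HepG2 cells carrying a multiplexed cis-promoter reporter set report endogenous Myb activity after 24 h compound exposure. Reporter mRNA is read by RT-PCR with capillary electrophoresis of fluorescent products, fitted bidirectionally against DMSO.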

Experiment [17] can be described thus: ATG_M_19_TRANS: Attagene TRANS-FACTORIAL HepG2 Assay for M19 Transcription Factor (Internal Marker) (AID 2282974; active means hit-call score of the fitted dose curve at least 0.9, where 1 is the maximum). As to conditions: HepG2 Attagene TRANS-FACTORIAL M19 internal marker reporter. In outline: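 HepG2 transiently transfected with GAL4-UAS multiplex reporter constructs, exposed 24 h; reporter RNA quantified by RT-PCR, 6-FAM labeling, HpaI digestion and capillary electrophoresis; internal background marker fitted upward versus DMSO.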

Experiment [18] addresses Hepatocyte nuclear factor 4-alpha (Homo sapiens) (UniProt P41235). In words: ATG_HNF4a_TRANS: Attagene TRANS-FACTORIAL HepG2 Assay for human Hepatocyte Nuclear Factor 4 alpha (HNF4a) (AID 2282982; active means hit-call score of the fitted dose curve at least 0.9, where 1 is the maximum). To be noted: HepG2 HNF4a transactivation reporter, mRNA readout. The method in brief: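 Readout is fluorescent reporter-transcript fragments resolved by capillary electrophoresis after RT-PCR from HepG2 cells dosed for 24 h. Cells carried transfected GAL4-UAS reporter constructs measuring exogenous NR-GAL4 chimera activity; DMSO served as baseline.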

Results filed as inconclusive are left out. Activity calls are given as the source filed them. How the source made its calls, unless noted: active means hit-call score of the fitted dose curve at least 0.9, where 1 is the maximum; inactive means score below 0.9.

Chain of Hepatocyte nuclear factor 4-alpha (Homo sapiens) (P41235 whole entry, looked up, the tested form may be a part): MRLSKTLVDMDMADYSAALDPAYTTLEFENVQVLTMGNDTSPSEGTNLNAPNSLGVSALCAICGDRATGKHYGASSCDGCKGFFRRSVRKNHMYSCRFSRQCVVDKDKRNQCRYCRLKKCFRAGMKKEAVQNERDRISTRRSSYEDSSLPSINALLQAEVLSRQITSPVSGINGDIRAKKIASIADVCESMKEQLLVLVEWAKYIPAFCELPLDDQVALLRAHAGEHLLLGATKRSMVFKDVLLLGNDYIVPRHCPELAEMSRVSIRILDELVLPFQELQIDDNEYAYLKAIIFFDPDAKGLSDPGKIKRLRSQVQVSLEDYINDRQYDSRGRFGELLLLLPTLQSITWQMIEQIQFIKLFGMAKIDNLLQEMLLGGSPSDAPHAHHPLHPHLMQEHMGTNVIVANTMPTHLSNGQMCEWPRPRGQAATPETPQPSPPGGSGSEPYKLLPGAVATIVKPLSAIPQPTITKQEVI
Chain of Oxysterols receptor LXR-beta (Homo sapiens) (P55055 whole entry, looked up, the tested form may be a part): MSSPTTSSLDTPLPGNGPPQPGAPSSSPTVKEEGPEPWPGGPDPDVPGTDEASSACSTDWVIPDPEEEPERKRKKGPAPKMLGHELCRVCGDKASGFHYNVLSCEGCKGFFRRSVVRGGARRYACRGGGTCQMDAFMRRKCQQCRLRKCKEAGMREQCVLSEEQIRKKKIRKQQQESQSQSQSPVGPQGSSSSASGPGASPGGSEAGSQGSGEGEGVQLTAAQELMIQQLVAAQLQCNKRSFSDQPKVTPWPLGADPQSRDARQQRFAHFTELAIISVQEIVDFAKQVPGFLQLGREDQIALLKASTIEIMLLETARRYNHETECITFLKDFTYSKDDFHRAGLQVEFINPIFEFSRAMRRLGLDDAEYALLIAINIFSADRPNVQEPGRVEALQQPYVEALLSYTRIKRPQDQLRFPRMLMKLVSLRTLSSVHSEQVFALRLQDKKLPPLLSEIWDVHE
Chain of X-box-binding protein 1 (Homo sapiens) (P17861 whole entry, looked up, the tested form may be a part): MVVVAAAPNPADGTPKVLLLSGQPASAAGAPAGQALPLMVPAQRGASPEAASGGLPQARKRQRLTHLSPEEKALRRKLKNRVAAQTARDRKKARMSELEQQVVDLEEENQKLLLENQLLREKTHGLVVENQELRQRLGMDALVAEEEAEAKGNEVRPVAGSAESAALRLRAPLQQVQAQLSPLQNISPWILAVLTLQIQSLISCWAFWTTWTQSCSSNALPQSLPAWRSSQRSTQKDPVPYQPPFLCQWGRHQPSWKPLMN
Chain of Oxysterols receptor LXR-alpha (Homo sapiens) (Q13133 whole entry, looked up, the tested form may be a part): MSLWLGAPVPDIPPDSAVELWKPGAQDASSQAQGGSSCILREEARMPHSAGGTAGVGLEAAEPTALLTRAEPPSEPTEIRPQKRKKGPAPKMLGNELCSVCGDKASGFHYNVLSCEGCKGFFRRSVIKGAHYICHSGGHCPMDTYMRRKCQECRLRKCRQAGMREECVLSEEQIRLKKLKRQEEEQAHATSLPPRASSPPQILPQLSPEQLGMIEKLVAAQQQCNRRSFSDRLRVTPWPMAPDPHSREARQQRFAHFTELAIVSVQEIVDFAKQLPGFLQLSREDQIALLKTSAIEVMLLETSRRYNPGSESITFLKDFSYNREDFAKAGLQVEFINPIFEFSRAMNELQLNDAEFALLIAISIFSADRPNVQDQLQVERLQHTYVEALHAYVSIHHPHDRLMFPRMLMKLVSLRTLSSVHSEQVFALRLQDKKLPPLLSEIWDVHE
Chain of Transcriptional activator Myb (Homo sapiens) (P10242 whole entry, looked up): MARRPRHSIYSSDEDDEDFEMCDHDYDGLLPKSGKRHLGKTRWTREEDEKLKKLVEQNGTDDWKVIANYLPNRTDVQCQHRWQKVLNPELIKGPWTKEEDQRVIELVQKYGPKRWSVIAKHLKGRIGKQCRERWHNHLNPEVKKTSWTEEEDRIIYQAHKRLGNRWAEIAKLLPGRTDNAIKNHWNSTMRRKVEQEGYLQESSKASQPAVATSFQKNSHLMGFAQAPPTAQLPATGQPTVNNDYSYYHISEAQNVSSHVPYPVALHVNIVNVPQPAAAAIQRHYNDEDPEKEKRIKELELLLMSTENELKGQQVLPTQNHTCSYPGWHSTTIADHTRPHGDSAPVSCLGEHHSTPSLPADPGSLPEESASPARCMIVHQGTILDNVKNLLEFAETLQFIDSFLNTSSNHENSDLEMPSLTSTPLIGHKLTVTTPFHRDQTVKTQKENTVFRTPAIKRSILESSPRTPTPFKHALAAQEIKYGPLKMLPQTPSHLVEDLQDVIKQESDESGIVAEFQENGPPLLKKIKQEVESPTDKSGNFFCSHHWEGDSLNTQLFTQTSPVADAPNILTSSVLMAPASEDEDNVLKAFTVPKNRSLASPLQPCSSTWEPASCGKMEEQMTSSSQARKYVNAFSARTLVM
Chain of Nuclear receptor subfamily 4 group A member 2 (Homo sapiens) (P43354 whole entry, looked up, the tested form may be a part): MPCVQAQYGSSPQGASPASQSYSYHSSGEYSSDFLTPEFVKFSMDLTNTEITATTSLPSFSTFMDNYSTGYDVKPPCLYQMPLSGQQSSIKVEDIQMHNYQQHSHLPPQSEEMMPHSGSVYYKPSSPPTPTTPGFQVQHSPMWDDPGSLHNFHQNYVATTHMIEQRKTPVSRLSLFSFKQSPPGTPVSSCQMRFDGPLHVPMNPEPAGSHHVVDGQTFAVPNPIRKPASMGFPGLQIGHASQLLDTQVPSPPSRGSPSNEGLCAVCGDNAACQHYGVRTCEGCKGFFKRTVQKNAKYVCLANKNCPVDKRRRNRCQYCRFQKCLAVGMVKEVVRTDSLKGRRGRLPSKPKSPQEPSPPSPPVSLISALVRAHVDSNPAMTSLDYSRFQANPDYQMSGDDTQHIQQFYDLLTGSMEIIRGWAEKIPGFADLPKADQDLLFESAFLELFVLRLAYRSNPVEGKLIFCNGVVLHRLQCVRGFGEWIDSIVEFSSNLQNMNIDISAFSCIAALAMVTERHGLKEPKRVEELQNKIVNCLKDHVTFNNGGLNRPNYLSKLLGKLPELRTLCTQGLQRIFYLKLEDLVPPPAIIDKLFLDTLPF

For `CC(C#N)(CCC(=O)O)N=NC(C)(C#N)CCC(=O)O` (stereo not given), the outcome in experiment [1], in [2], in experiment [3], in [4], in experiment [5] and in experiment [6] was inactive. Also, the result in experiment [7], in [8], in experiment [9], in [10], in experiment [11] and in experiment [12] was inactive. The outcome in experiment [13] was inactive.
By AC50 is commonly meant the concentration at which the activity in the assay is half-maximal. As for `CCCc1c(OCCCOc2ccc(OCC(=O)O)cc2)ccc(C(C)=O)c1O`, the call in [1], in experiment [5], in experiment [14], in experiment [7], in [8] and in experiment [9] was inactive. The outcome in experiment [10], in experiment [11], in experiment [12] and in [16] was inactive. The half-maximal activity concentration (AC50) is 70.5 µM (active) in experiment [2], 27.5 µM (active) in [3], 100 µM (active) in experiment [15] and 100 µM (active) in experiment [13].
Take `CCN(CC)c1ccc2c(-c3ccccc3C(=O)O)c3ccc(=[N+](CC)CC)cc-3oc2c1`: the outcome in [1], in [2], in experiment [17], in [14], in experiment [8] and in experiment [12] was inactive. Besides, the call in [16] and in [13] was inactive. Besides, the AC50 in [3] was 33.5 µM (active); in experiment [5], 100 µM (active).
As to `Clc1ccc(Cl)c(Cl)c1Cl`, the result in experiment [1], in experiment [3], in experiment [5], in experiment [17], in experiment [14] and in experiment [7] was inactive. Moreover, the outcome in [9], in experiment [12], in experiment [15], in experiment [16] and in experiment [13] was inactive. The AC50 in [2] is 19.8 µM (active).
For `CCCCCC(CO)CCC` (stereo not given), the compound was classed as inactive in experiment [1], in experiment [2], in experiment [3], in [5], in [17] and in experiment [10]. Further, the compound was classed as inactive in [11], in experiment [16] and in experiment [13].
For the compound `Nc1nc2ccc([N+](=O)[O-])cc2s1`, the compound was called inactive in [1], in [2], in experiment [3], in [5], in experiment [17] and in [9]. The compound was called inactive in experiment [18], in experiment [11], in experiment [12], in experiment [15], in experiment [16] and in experiment [13].
On to `CCC(C)CCCC(C)(C)O` (stereo not given), for which the compound was classed as inactive in [1], in [2], in [3], in experiment [5], in [17] and in experiment [7]. The result in experiment [9], in experiment [12], in experiment [16] and in experiment [13] was inactive.
`O=c1[nH]nnc2ccccc12`: the result in experiment [1], in [2], in [3], in experiment [5], in experiment [17] and in experiment [8] was inactive. Besides, the compound was called inactive in experiment [18], in experiment [15], in experiment [16] and in experiment [13].
As to `CCCOCC(C)O` (stereo not given), the outcome in experiment [1], in experiment [2], in [3], in experiment [5], in [17] and in [14] was inactive. Moreover, the outcome in experiment [9], in experiment [10], in experiment [18], in experiment [11], in experiment [16] and in experiment [13] was inactive.
Turning to `CN(C)CCOCCN(C)C`, the call in [1], in experiment [2], in experiment [3], in experiment [5], in experiment [17] and in experiment [7] was inactive. Also, the result in experiment [8], in experiment [10], in [12] and in experiment [13] was inactive.
Turning to `OC1C(O)C(O)C(O)C(O)C1O` (stereo not given), the compound was called inactive in experiment [1], in experiment [2], in experiment [3], in [5], in experiment [17] and in experiment [14]. In addition, the compound was classed as inactive in experiment [9], in experiment [10], in experiment [18], in experiment [11], in experiment [12] and in experiment [15]. Besides, the result in experiment [16] was inactive.
